Our source for the outcome and AC50 values is PubChem BioAssay (EPA / NIEHS).

Test [1] in a line: APR_HepG2_NuclearSize_24hr: Apredica 24-hour HepG2 Assay for Nuclear Size (AID 2282907). Particulars: high-content imaging, actives raise or lower the signal. Summed up: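 Compounds in DMSO (final 0.5%) were added to human HepG2 hepatoma cells at ten concentrations up to 200 uM for 24 hr. Fixed nuclei were stained with Hoechst 33342, and nuclear diameter was quantified from automated images.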

The nature of test [2]: APR_HepG2_CellLoss_24hr: Apredica 24-hour HepG2 Assay for Cell Loss (AID 2282908).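 As to AC50: fit in both directions so a hit may be cell loss or gain.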 Particulars: high-content imaging. Summed up:
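Cell number is quantified by fluorescence imaging of Hoechst 33342-stained nuclei following dosing at 0.39–200 uM in 0.5% DMSO. Curves are fitted in both directions from the DMSO baseline.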

Test [3] can be described thus: APR_HepG2_MicrotubuleCSK_24hr: Apredica 24-hour HepG2 Assay for Microtubule CSK Stabilty (AID 2282909). Particulars: HepG2 microtubule cytoskeleton imaging, actives raise or lower the signal. Summed up: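 Steps: dose HepG2 for 24 h (0.39–200 uM, 0.5% DMSO); fix 30 min in 3.7% formaldehyde at room temperature; permeabilize; stain alpha-tubulin 60 min; image microtubule cytoskeleton at 20x. Signal change fitted in both directions relative to DMSO.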

The nature of test [4]: APR_HepG2_MitoticArrest_24hr: Apredica 24-hour HepG2 Assay for Mitotic Arrest (AID 2282910). Particulars: high-content imaging, actives raise or lower the signal. Summed up: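 HepG2 human liver cells were exposed to compounds at 0.39–200 uM (10 concentrations, duplicate) in 0.5% v/v DMSO for 24 hr, then fixed and immunostained for phospho-histone H3 with Hoechst 33342. Mitotic arrest came from HCS fluorescent imaging, fitted bidirectionally against DMSO.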

A short description of test [5]: APR_HepG2_MitoMembPot_24hr: Apredica 24-hour HepG2 Assay for Mitochondrial Membrane Potential (AID 2282911). Particulars: imaging, actives raise or lower the signal. Summed up: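 HepG2 cells exposed 24 h to 0.39–200 uM compounds in duplicate, 0.5% v/v DMSO final. MitoTracker Red CMXRos 250 nM loaded 30 min before formaldehyde fixation; high-content imaging at 20x, bidirectional fit versus DMSO.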

Test [6] is described as follows: APR_HepG2_MitoMass_24hr: Apredica 24-hour HepG2 Assay for Mitochondrial Mass (AID 2282912). Particulars: high-content imaging, actives raise or lower the signal. Summed up:
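The liver line HepG2 was dosed in duplicate across a 0.39–200 uM series, with final DMSO held at 0.5% v/v, and harvested at 24 hr. High-content imaging measured mitochondrial dye staining.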

The nature of test [7]: APR_HepG2_p53Act_24hr: Apredica 24-hour HepG2 Assay for p53 Activation (AID 2282913).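 Also: p53 protein immunofluorescence averaged per cell in HepG2 with Hoechst nuclei.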 Particulars: high-content imaging, actives raise or lower the signal. Summed up:
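HepG2 cells exposed 24 h to compounds at 0.39–200 uM in duplicate, 0.5% v/v DMSO final; fixed, permeabilized, stained with anti-p53 antibody and Hoechst 33342; fluorescence imaging; bidirectional curve fit versus DMSO.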

A short description of test [8]: APR_HepG2_CellCycleArrest_72hr: Apredica 72-hour HepG2 Assay for Cell Cycle Arrest (AID 2282914). Particulars: high-content imaging, actives raise or lower the signal. Summed up:
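HepG2 cells exposed 72 h in duplicate to 0.39–200 uM compound, 0.5% DMSO final. Formaldehyde-fixed, Hoechst 33342-stained nuclei imaged at 20x, six fields per well; DNA content per valid cell quantified by cell-cycle image analysis, bidirectional fit versus DMSO.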

Test [9] is described as follows: APR_HepG2_CellLoss_72hr: Apredica 72-hour HepG2 Assay for Cell Loss (AID 2282915). Particulars: high-content imaging. Summed up:
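HepG2 cells were exposed for 72 hr to compounds at 0.39–200 uM (ten concentrations, duplicate) in 0.5% v/v final DMSO. Nuclei were stained with Hoechst 33342 after 3.7% formaldehyde fixation, imaged at 20x, and counted; fits bidirectional versus DMSO.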

A short description of test [10]: APR_HepG2_P-H2AX_72hr: Apredica 72-hour HepG2 Assay for H2AX Phosphorylation (AID 2282916).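 Also: phospho-histone H2A.x immunostain intensity per cell marking DNA damage.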 Particulars: imaging, actives raise or lower the signal. Summed up: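 Following 72 hr treatment with 0.39–200 uM compound, HepG2 cells were formaldehyde-fixed, permeabilized and stained for phospho-H2A.x; signal was measured by high-content imaging and fitted bidirectionally against DMSO controls.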

A short description of test [11]: APR_HepG2_MitoMembPot_72hr: Apredica 72-hour HepG2 Assay for Mitochondrial Membrane Potential (AID 2282917). Particulars: imaging, actives raise or lower the signal. Summed up: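 HepG2 cells exposed 72 h to compounds at 0.39–200 uM (0.5% v/v DMSO, duplicates); MitoTracker Red CMXRos 250 nM loaded 30 min before 3.7% formaldehyde fixation, imaged by HCS fluorescence. Bidirectional fit versus DMSO.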

The nature of test [12]: APR_HepG2_MitoticArrest_72hr: Apredica 72-hour HepG2 Assay for Mitotic Arrest (AID 2282918). Particulars: high-content imaging, actives raise or lower the signal. Summed up:
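HepG2 cells treated 72 h at 0.39–200 uM, 0.5% DMSO final; formaldehyde-fixed, stained with Hoechst 33342 and phospho-histone H3 antibody, imaged by high-content fluorescence; bidirectional fit versus DMSO.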

The nature of test [13]: APR_HepG2_MicrotubuleCSK_72hr: Apredica 72-hour HepG2 Assay for Microtubule CSK Stabilty (AID 2282919). Particulars: HepG2 microtubule cytoskeleton, high-content imaging, actives raise or lower the signal. Summed up: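 HepG2 human liver cells were dosed for 72 h at ten concentrations from 0.39 to 200 uM in duplicate (0.5% v/v DMSO final). Fixed, permeabilized cells were immunostained for alpha-tubulin (Cy5) with a Hoechst counterstain and imaged at 20x.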

A short description of test [14]: APR_HepG2_P-H2AX_24hr: Apredica 24-hour HepG2 Assay for H2AX Phosphorylation (AID 2282920). Particulars: high-content imaging, actives raise or lower the signal. Summed up: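 HepG2 cells dosed 24 h at 0.39–200 uM (10 points, duplicate, 0.5% DMSO final). Formaldehyde-fixed and permeabilized, then immunostained for phospho-H2A.x with Hoechst. Fluorescence quantified by high-content imaging, fitted bidirectionally versus DMSO.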

Test [15] in a line: APR_HepG2_StressKinase_72hr: Apredica 72-hour HepG2 Assay for Stress Kinase (AID 2282921). Particulars: HepG2 stress kinase (phospho-c-Jun) imaging, actives raise or lower the signal. Summed up: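 Fluorescence intensity of Cy3-tagged anti-phospho-c-Jun antibody, quantified per cell from Hoechst-defined nuclei across six images per well, served as the read-out following 72 h exposure (0.39–200 uM, 0.5% v/v DMSO).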

Test [16] can be described thus: APR_HepG2_StressKinase_24hr: Apredica 24-hour HepG2 Assay for Stress Kinase (AID 2282922). Particulars: HepG2 stress kinase (phospho-c-Jun) imaging, actives raise or lower the signal. Summed up:
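HepG2 cells exposed 24 hr to compound at 0.39–200 uM (10 concentrations, duplicate), 0.5% v/v DMSO final. Fixed in 3.7% formaldehyde, permeabilized with Triton X-100, immunolabeled for phospho-c-Jun with Hoechst 33342; HCS fluorescence imaging, bidirectional fit versus DMSO.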

Test [17] in a line: APR_HepG2_p53Act_72hr: Apredica 72-hour HepG2 Assay for p53 Activation (AID 2282923).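 Also: average cellular p53 protein immunofluorescence intensity in HepG2 cells.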 Particulars: high-content imaging, actives raise or lower the signal. Summed up: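 HepG2 monolayers receive test compounds in duplicate at ten concentrations (0.39 through 200 uM) for 72 hr. They are then formaldehyde-fixed, antibody-labelled for p53, Hoechst-stained and imaged, with activity fitted bidirectionally versus DMSO.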

Test [18] can be described thus: APR_HepG2_MitoMass_72hr: Apredica 72-hour HepG2 Assay for Mitochondrial Mass (AID 2282924).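 Also: MitoTracker Red CMXRos stain intensity per cell imaged as mitochondrial mass.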 Particulars: high-content imaging, actives raise or lower the signal. Summed up:
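HepG2 cells were exposed for 72 hr to compounds at 0.39–200 uM (ten concentrations, duplicate, 0.5% v/v DMSO final). Live cells were stained with 250 nM MitoTracker Red CMXRos for 30 min, then fixed in 3.7% formaldehyde and imaged by HCS fluorescence.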

The nature of test [19]: APR_HepG2_NuclearSize_72hr: Apredica 72-hour HepG2 Assay for Nuclear Size (AID 2282925). Particulars: high-content imaging, actives raise or lower the signal. Summed up:
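HepG2 cells were exposed to compounds at ten concentrations from 0.39 to 200 uM (duplicate, 0.5% DMSO final) for 72 hr. After fixation in 3.7% formaldehyde, nuclei were stained with Hoechst 33342 (2 ug/mL) and imaged at 20x.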

Structures are written as SMILES. The source made the active and inactive calls. The calls were made as follows: active = hit-call score of the fitted dose curve at least 0.9, where 1 is the maximum; inactive = score below 0.9.

For the molecule `CN(C)C(=O)Nc1ccc(Cl)cc1`, the molecule was classed as inactive in test [1], in [2], in test [3], in test [4], in test [5] and in [6]. Moreover, the molecule was called inactive in test [7], in [8], in test [9], in test [10], in [11] and in test [12]. In addition, the call in test [13], in test [14], in [15], in test [16], in test [17] and in test [18] was inactive. In addition, the outcome in test [19] was inactive.

Consider `CCN(CC)CCO`, for which the molecule was called inactive in test [1], in test [2], in test [3], in test [4], in [5] and in test [6]. The call in test [7], in test [8], in [9], in [10], in test [11] and in test [12] was inactive. Besides, the molecule was called inactive in [13], in [14], in test [15], in test [16], in [17] and in [18]. In addition, the outcome in test [19] was inactive.

As for `Nc1ccc(Oc2ccc(N)cc2)cc1`, the molecule was classed as inactive in test [1], in test [2], in test [3], in test [4], in test [5] and in test [6]. In addition, the result in test [7], in [8], in test [9], in [10], in test [11] and in [12] was inactive. Moreover, the molecule was classed as inactive in test [13], in [14], in test [15], in test [16], in test [17] and in test [18]. Also, the call in [19] was inactive.

A word on the AC50: it is the midpoint of the concentration-response curve, whichever way the signal moves. Regarding `Nc1ccc(N=Nc2ccccc2)cc1`, the molecule was classed as inactive in test [1], in test [2], in [3], in [4], in [5] and in test [6]. The outcome in [7], in [14], in test [15], in test [16] and in [19] was inactive. In addition, the AC50 in [8] is 23.6 µM (active); in test [9] it was 99.4 µM (active); in [10] it was 63.4 µM (active); in [17], 71.1 µM (active).

Turning to `O=C(N[C@H](c1ccccc1)[C@@H]1CN2CCC1CC2)c1c(Cl)ccc(C(F)(F)F)c1Cl`, the AC50 in test [1] is 88.8 µM (active); in [2] it was 120 µM (active); in test [4], 78.7 µM (active); in test [7], 101 µM (active); in test [8], 30.6 µM (active); in test [9], 64 µM (active). Also, the AC50 in test [10] is 44 µM (active); in test [12], 24 µM (active); in test [14], 117 µM (active). In addition, the molecule was called inactive in test [3], in test [5], in test [6], in test [11], in test [13] and in [15]. Also, the result in [16], in test [17], in [18] and in test [19] was inactive.

`Cc1cc(N=Nc2ccccc2C)ccc1N`: the result in test [1], in test [3], in test [7], in test [10], in test [11] and in test [12] was inactive. Moreover, the result in test [13], in test [15] and in test [18] was inactive. The AC50 in test [2] was 70 µM (active); in [4], 87.6 µM (active); in [5] it was 101 µM (active); in [6], 121 µM (active); in test [8] it was 21.5 µM (active); in [9] it was 43.1 µM (active). Moreover, the AC50 was 100 µM (active) in test [14], 100 µM (active) in [16], 2.34 µM (active) in [17] and 56.3 µM (active) in [19].

With `CC(O)CCO` (centres undefined), the call in test [1], in test [2], in test [3], in test [4], in test [5] and in [6] was inactive. The molecule was called inactive in test [7], in test [8], in [9], in test [10], in [11] and in test [12]. The molecule was called inactive in test [13], in test [14], in test [15], in [16], in test [17] and in test [18]. Moreover, the molecule was called inactive in [19].
